The list is not random: actives were taken first. Their share in the collection is about 19%.
IL1B secr inh = inflammasome signaling inhibition, IL-1 beta readout. THP-1 LPS/ATP IL-1B secretion, AlphaLISA, 16 h; active compounds read low. activity change, % at 57.5 µM. 360,000 compounds, 4.7% hits. AID 743279; in the data active means activity change below about -50%; inconclusive means mostly about -30% to -49%
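THP-1 cells pretreated 1 hr with compounds (up to 57.5 uM final), then stimulated with LPS (250 ng/mL final) plus ATP (1.25 mM final); secreted IL-1B measured by AlphaLISA after 16 hr, decreased signal indicating inhibition.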
TDP1 cell noCPT = qHTS for Inhibitors of human tyrosyl-DNA phosphodiesterase 1 (TDP1): qHTS in cells in absence of CPT; DT40 Tdp1-/- hTDP1 cells, no CPT, ATP luminescence, 48 h; Potency, µM (highest dose often 46.2 µM), without a hit: top-dose activity change, negative = growth inhibition, actives largely listed as inhibitors; 420,000 compounds, 15% hits; AID 686978, 2013; further: potency means the concentration at half of the fitted maximal effect; nearly all actives have a fitted effect of over 55% in size
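Seeded 400 DT40-hTDP1 cells/well (vehicle DMSO, no 20 nM CPT); pinned compounds; ≥48 hr at 37 °C; CellTiter-Glo luminescence as viability measure.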
DT40 TDP1 CPT = growth inhibition of DT40 Tdp1-/-;hTDP1 cells with camptothecin (screen for TDP1 inhibitors). chicken DT40 Tdp1-/-;hTDP1 cells + 20 nM CPT, ATP luminescence, 48 h. Potency, µM (highest dose often 46.2 µM), for the others: at the top dose activity change, negative = growth inhibition, usual class: inhibitors. 420,000 compounds, 12% hits. AID 686979; further: potency means the concentration at half of the fitted maximal effect; nearly all actives have a fitted effect of over 55% in size
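Chicken DT40 Tdp1-/- cells stably complemented with human TDP1 were seeded at 400 cells/well in medium containing 20 nM camptothecin, exposed to pin-transferred compounds, and grown at 37 °C for at least 48 hr. Viability was read as ATP luminescence.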
HT1080 IDH1KD tx = kills HT-1080 cells with IDH1 knockdown; HT-1080 IDH1 knockdown viability, ATP luminescence, 48 h; Potency, µM (highest dose often 46.1 µM), inactives show top-dose activity, negative = toxicity, hits mostly cytotoxic; 360,000 compounds, 2% hits; AID 686971;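 further: potency means the concentration at half of the fitted maximal effect; 0% = DMSO wells and -100% = cell-free medium wells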
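After a 2 h attachment period, IDH1KD HT-1080 cells took pin-transferred compound for 48 h at 37 °C; ATP-based luminescence after 10 min room-temperature reagent incubation reported viability.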
HT1080-NT tox = kills 2HG-producing HT-1080-NT fibrosarcoma cells; HT-1080-NT fibrosarcoma viability, CellTiter-Glo ATP luminescence, 48 h; Potency, µM (series often up to 46.1 µM), without a hit: at the top dose activity, negative = less viability, most hits filed as cytotoxic; 360,000 compounds, 1.6% hits; AID 686970;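 further: NT is the 2HG producing partner of a matched IDH1 knockdown line; potency means the concentration at half of the fitted maximal effect; 0% = DMSO-treated cells and -100% = media-only wells without cells; nearly all actives have a fitted effect of over 55% in size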
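750 cells/well, RPMI + 5% FBS; 2 h settle, compound pin-transfer, 48 h at 37 degrees C. CellTiter-Glo 10 min RT, luminescence. Normalized to DMSO and media-only wells.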
An asterisk follows results filed as active; ? = inconclusive; nt = no result given; [ ] = remark or other dose. Unless noted, the call rests on the fitted dose curve; in most records, active means well fitted curve in the direction sought with a large enough effect; inconclusive means small, poorly fitted or top-dose-only effect, or another doubt; inactive means no such curve, though single readings can be large; an effect the other way counts as inactive or inconclusive. Unless noted, on the % scale 0 is the no-effect control and ±100 the full control effect.

SMILES | IL1B secr inh | TDP1 cell noCPT | DT40 TDP1 CPT | HT1080 IDH1KD tx | HT1080-NT tox
CN1CCN(CC(O)COc2ccc(C34CC5CC(CC(C5)C3)C4)cc2)CC1 (stereo not drawn) | -99* | 13µM* | ? | 15µM* | 18µM*
CCN1C(=O)/C(=C/c2ccc(C)o2)N(C)C1=S | -2 | 4% | -4% | 23% | 5%
O=C(NCCNc1ccnc2cc(Cl)ccc12)c1ccccc1F | -14 | 4.1µM* | 6.5µM* | -2% | -6%
CN(C)CCSc1nc(-c2ccccc2)nc2c1CCCC2 | -71* | 16µM* | 12µM* | -10% | -23%
Cc1ccc(F)cc1NC(=O)Nc1cc(C(C)(C)C)nn1C | -13 | -14% | 12% | 1% | 3%
CCN(CC(=O)NC1CC1)S(=O)(=O)c1ccc(OC)cc1 | 2 | 12% | 2% | 14% | 8%
O=C(O)c1ccc(/C=C2\COc3ccccc3C2=O)cc1 | -105* | 18µM* | ? | ? | ?
COc1cc(C2CC(=O)c3c([nH]c(C(=O)OCC4CCCCC4)c3C)C2)cc(OC)c1OC (stereo not drawn) | nt | 1.6µM* | 1.3µM* | nt | nt
O=C(c1n[nH]c(=O)c2ccccc12)N1CCN(S(=O)(=O)c2ccccc2Cl)CC1 | -9 | ? | ? | -2% | 0%
Cc1nc(Cc2nnc(SCC(=O)N3CCN(c4ccccc4)CC3)o2)cs1 | -6 | -1% | -8% | 1% | 3%
COc1ccc(S(=O)(=O)Nc2ccccc2C(=O)Nc2nc(-c3ccc(F)cc3)cs2)cc1OC | ? | 16µM* | ? | ? | ?
CC1NC(=O)c2cc3ccccc3cc2-n2c1nc1cc(Cl)ccc1c2=O (stereo not drawn) | 16 | ? | 21µM* | 3% | -12%
CCOc1ccc(-c2nnc3ccc(SCc4ccc(C(=O)OC)o4)nn23)cc1 | -15 | 16µM* | ? | 1% | 13%
CCOc1cc(/C=N/NC(=O)c2cc(-c3cccc(OC)c3)nc3ccccc23)ccc1O | -9 | 1.3µM* | 8.2µM* | ? | -24%
CCCCCCC[n+]1ccc(C)c2ccccc21 | nt | 0.45µM* | 0.45µM* | nt | nt
COc1ccc(NS(=O)(=O)c2cc(C(=O)O)ccc2C)cc1 | 4 | -12% | -10% | 2%[9.24 µM] | -26%
CC(=O)CC1N(S(=O)(=O)c2ccc(C)cc2)c2ccccc2N1S(=O)(=O)c1ccc(C)cc1 | 0 | 7% | 19% | 7% | 11%
COC(=O)Nc1ccc(S(=O)(=O)N2CCCCC2)cc1 | 25 | -11% | ? | -24% | -25%
O=C(CSc1nc2nn(-c3ccccc3)c(=O)c-2c2n1CCCCC2)NCCCc1ccccc1 | -60* | 4% | 2% | 6% | -4%
COc1ccc(C)cc1NC(=O)c1c(C(=O)Nc2cccc(C)c2C)sc2nc(C)cc(=O)n12 | nt | -3% | -2% | nt | nt
N#CC1=C(N)NC(SCC(=O)Nc2ccccc2)=C(C#N)C12CCCCC2 | 0 | 23µM* | ? | -14% | -1%
COc1cccc(C(=O)Nc2ccc3[nH]ncc3c2)c1 | -57* | -29% | -5% | 14% | 2%
O=C(CCN1CCOCC1)c1ccccc1 | -72* | 3.5µM* | 2.6µM* | ? | ?
CCCOc1ccc(C(=O)Nc2ccc(N3CCOCC3)cc2N2CCOCC2)cc1OCC | -9 | 21µM* | ? | -2% | 10%
CCN(CC)c1ccc(/C=C2\CCC(/C=C(/C#N)C(=O)Nc3ccccc3F)=C2N2CCOCC2)cc1 | -14 | 2.3µM* | 2.1µM* | 15% | 13%
SMILES | IL1B secr inh | TDP1 cell noCPT | DT40 TDP1 CPT | HT1080 IDH1KD tx | HT1080-NT tox
Cc1ccc(-c2n[nH]c(=S)n2/N=C/c2ccc(C)s2)cc1 | -7 | -6% | -5% | -4% | -1%
Cc1cc(C)c2c(SC(C)C)nc(N)nc2n1 | 0 | 18µM* | ? | -5% | 3%
O=C(N/C(=C/c1ccccc1F)C(=O)N1CCCCC1)c1ccccc1 | 0 | 5% | 7% | 5% | 7%
COc1cc2nc(SCC(=O)Nc3cccc(C)c3)n3nc(CCn4c(C)nc5ccccc54)nc3c2cc1OC | nt | 2.6µM* | 2.6µM* | nt | nt
O=C(c1ccc(S(=O)(=O)Nc2ccc(F)cc2)cc1)N1CCN(C(=O)c2ccco2)CC1 | 19 | 12µM* | 13µM* | ? | -8%
CCOC(=O)C1(Cc2cccc(Cl)c2)CCCN(C(=O)c2ccc(COC)s2)C1 (stereo not drawn) | ? | 21µM* | 23µM* | -14% | -6%
CC[C@]12c3[nH]c4cc(CCC(=O)N(C)C)ccc4c3CCN1C(=O)[C@@H](CC(=O)NCCC1=CCCCC1)C[C@@H]2C(=O)N1CCN(C(=O)c2ccco2)CC1 | 3 | -22% | 4% | -2% | -2%
Cc1ccc(S(=O)(=O)Nc2ccc(Cl)cc2O)cc1 | -21 | ? | ? | ? | ?
CCOC(=O)[C@]12CCCC=C1N(Cc1ccccc1)C(=O)[C@H](CC(=O)NCc1ccc(OC)c(OC)c1)C2 | ? | ? | ? | -16% | 0%
Cc1ccccc1CN1C(=O)c2ccccc2Sc2ccc(C(=O)N3CCOCC3)cc21 | nt | 18µM* | ? | nt | nt
Cc1cccnc1C(NC(=O)C1CCN(Cc2ccc(Cl)cc2)CC1)c1ccccc1 (stereo not drawn) | ? | 16µM* | 16µM* | ? | ?
COc1ccc(N(CC(=O)N2CCN(Cc3ccccc3)CC2)S(C)(=O)=O)cc1OC | 11 | -5% | -2% | 1% | 6%
NC(=O)N/N=C\c1cc(Br)ccc1O | -9 | ? | -10% | 0% | -4%
O=C(c1ccccc1N(Cc1ccccc1)S(=O)(=O)c1ccccc1)N1CCOCC1 | -18 | ? | -13% | -4% | 1%
Cc1ccc(S(=O)(=O)N[C@H](C(=O)NC2CCC(C)CC2)C(C)C)cc1 (stereo partly drawn) | 21 | 18µM* | ? | -7% | -2%
COc1ccc(CNC(=O)C2CCN(C(=O)c3cccc(Cl)c3)CC2)cc1 | 3 | -25% | -19% | -1% | -6%
Cc1cccc(NC(=O)CSCC(=O)N(C)CCOc2ccc(Cl)cc2)c1 | ? | ? | -9% | -7% | -1%
